Assay outcomes (PubChem)
VHR inh abs: inhibitors of human VHR1 phosphatase (DUSP3); P51452; recombinant VHR phosphatase, pNPP absorbance; inhibition, % at 13.3 µM; actives 0.52% (n = 290,000); AID 1654; in the data active = inhibition above about 50%
Target sequence (P51452 whole entry, looked up): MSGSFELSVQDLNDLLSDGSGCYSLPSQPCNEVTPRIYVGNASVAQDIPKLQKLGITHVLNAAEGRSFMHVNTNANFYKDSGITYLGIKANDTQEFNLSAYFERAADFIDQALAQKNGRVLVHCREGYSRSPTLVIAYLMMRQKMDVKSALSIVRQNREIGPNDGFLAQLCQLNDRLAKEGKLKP
BJeLR lethal: kills HRASV12-expressing BJeLR cells; BJeLR (HRASV12) viability, CellTiter-Glo ATP luminescence, 48 h; inhibition, % (concentration not given with the values); AID 1554; actives 0.17% (n = 300,000); in the data active = inhibition above about 50%
3CLpro inhibitor: SARS-CoV 3CLpro protease inhibition; inhibition, % at 6 µM; actives 0.14% (n = 290,000); P0C6X7; recombinant SARS-CoV 3CLpro, quenched FRET peptide cleavage; in the data active = inhibition above about 12%
Vc quorum ag: quorum light induction in luxS cqsA deficient V. cholerae; V. cholerae BH1578 lux reporter, luminescence, 6 h; activation, % at 18.7 µM; actives 0.16% (n = 350,000); AID 588436; in the data active = activation mostly above about 9.7%, no sharp cut-off
MazEF act: MazEF (E. coli) toxin RNase activation; FAM/BHQ RNA-DNA oligo cleavage fluorescence, 5 h; activation, % at 20 µM; actives 0.32% (n = 350,000); AID 504720; in the data active = activation above about 50%
Target sequence (P0AE70 whole entry, looked up): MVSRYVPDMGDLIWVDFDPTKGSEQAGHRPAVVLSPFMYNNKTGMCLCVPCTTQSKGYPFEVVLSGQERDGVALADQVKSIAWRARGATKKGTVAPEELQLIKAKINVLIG
PfHsp40 yeast: compounds rescuing yeast from Plasmodium falciparum HSP40 toxicity | AID 504582 | actives 0.68% (n = 340,000) | S. cerevisiae expressing PfHsp40, growth rescue, ATP luminescence | growth rescue, % at 12.5 µM; in the data active = growth rescue above about 28%, passing the limit was not always enough;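 also: yeast W303a lacking pdr1 and pdr3 grown in galactose medium; growth measured after three days at 30 °C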
Each line names hits and unclear results; the compound was inactive in the other large screens. Rows were chosen to be rich in hits. Some 1.7% of all compounds tested hit in one or more screens of this group.

CCOC(=O)c1ccc(N2C(=O)CC(N(C)CCc3ccc(OC)c(OC)c3)C2=O)cc1 (configuration not stated)	PfHsp40 yeast 558
Cc1cc(C)n(-c2ncnc3ccccc23)n1	none
COc1ccc(C2=NN(c3ccc(C(=O)O)cc3)C(c3ccc(OC)c(OC)c3)C2)cc1 (configuration not stated)	PfHsp40 yeast 112.3
O=C(/C=C/c1ccccc1[N+](=O)[O-])OCC(=O)N1CCN(c2ccccc2)CC1	none (no result: VHR inh abs, BJeLR lethal, 3CLpro inhibitor, PfHsp40 yeast)
O=c1oc2ccccc2n1Cc1ccccc1	none
COC(=O)c1ccc(CC(C(=O)c2ccccc2)N(C)C)cc1 (configuration not stated)	MazEF act 52.8
Cc1cc(C)c2nc(SCC(=O)Nc3cc(C)on3)c(C#N)cc2c1	MazEF act 59
Cc1ccc2c(c1)[C@H]1[C@H](CO2)[C@H](c2ccccc2)[C@]2(C)C(=O)N(Cc3ccc(F)cc3)CC(=O)N12	MazEF act 310 (no result: VHR inh abs, BJeLR lethal, 3CLpro inhibitor)
O=S(=O)(/C(=C/c1ccc(C(F)(F)F)cc1)c1nc2ccccc2[nH]1)c1ccccc1	BJeLR lethal 67.9
COc1cc(NC(=O)c2csc(N)n2)cc(C(=O)Nc2cccc(C(F)(F)F)c2)c1	none (no result: 3CLpro inhibitor)
Cc1ccc(N2CC(C(=O)NC3CC3)CC2=O)cc1 (configuration not stated)	VHR inh abs 52.9
COc1ccc(S(=O)(=O)N2CCOC2CNC(=O)C(=O)NCCCN2CCCC2=O)cc1OC (configuration not stated)	none (no result: VHR inh abs, BJeLR lethal, 3CLpro inhibitor, PfHsp40 yeast)
NC(N)=NS(=O)(=O)c1ccc(NC(=S)NC(=O)c2ccc(Br)cc2)cc1	MazEF act 59
O=C(CN1CCN(Cc2ccccc2)CC1)N/N=C/c1cccnc1	none
Cn1c(=O)c(NCCO)c2c3c(cccc31)C(=O)c1ccccc1-2	none
Cc1ccc(OCCn2cc(/C=C(\C#N)C(=O)NCC3CCCO3)c3ccccc32)cc1 (configuration not stated)	MazEF act 57
O=C(O)C/C(=C\c1ccc(Cl)cc1)c1nc2ccccc2o1	PfHsp40 yeast 135
CCCCCCCCOC(=O)CCn1[nH]c(=O)c2ccccc2c1=O	PfHsp40 yeast 200
CC(=O)c1cccc(NC(=O)CCc2nnc3ccc(N4CCN(C)CC4)nn23)c1	none
COc1ccc(CN2CCNCC2)cc1	VHR inh abs 59.7
CCc1cc(=O)oc2cc(C)cc(OCC(=O)N3CCC(C(=O)O)CC3)c12	none
O=C(N/N=C/C=C\c1ccccc1[N+](=O)[O-])c1cc(-c2ccc3ccccc3c2)n[nH]1	VHR inh abs 52
COc1ccc([C@H]2C[C@@H](n3cc(COC(=O)c4ccccc4)nn3)[C@H](O)CN2C(=O)C2CCCCC2)cc1	none (no result: VHR inh abs, BJeLR lethal, 3CLpro inhibitor, PfHsp40 yeast)
Cc1cc(C)n2nc(SC(C)C(=O)Nc3ccc(Cl)cn3)nc2n1 (configuration not stated)	none
CCC1NC(=O)c2cccnc2-n2c1nc1cc(OC)c(OC)cc1c2=O (configuration not stated)	none (no result: VHR inh abs, BJeLR lethal, 3CLpro inhibitor, PfHsp40 yeast)
COc1ccc(-n2ncc(S(=O)(=O)c3ccccc3)c2-c2ccc(Cl)cc2)cc1	none
Cc1cnc(CNC(=O)c2ccc3sc([C@H]4C[C@H](O)[C@@H](CO)O4)nc3c2)cn1	none (no result: VHR inh abs, BJeLR lethal, 3CLpro inhibitor, MazEF act, PfHsp40 yeast)
Cn1cc(-c2csc(C(C)(O)c3cccnc3)n2)cn1 (configuration not stated)	none (no result: VHR inh abs, BJeLR lethal, 3CLpro inhibitor, MazEF act, PfHsp40 yeast)
CC(C)N(C(=O)Cn1cc(S(=O)(=O)CC(=O)Nc2ccccc2)c2ccccc21)C(C)C	none
CC(=O)Nc1cc(-c2cccc(F)c2)cn2c(-c3ccccc3)cnc12	none (no result: VHR inh abs, BJeLR lethal, 3CLpro inhibitor, MazEF act, PfHsp40 yeast)
Cc1cc(/C=N/NC(=O)c2cc3ccccc3o2)c(C)n1C	none
CCCn1nc(C(=O)N2CCN(S(=O)(=O)c3ccc(C)c(C)c3)CC2)c2ccccc2c1=O	PfHsp40 yeast 69 (no result: VHR inh abs, BJeLR lethal, 3CLpro inhibitor)
Cc1ccc(NS(=O)(=O)c2c(C)ccc3nsnc23)c([N+](=O)[O-])c1	none
CCCCC(CC)c1nnc(NC(=O)c2cccs2)s1 (configuration not stated)	PfHsp40 yeast 264
O=S(=O)(c1ccccc1)c1cnn(-c2ccccc2)c1-c1ccc(F)cc1	PfHsp40 yeast 49 (no result: Vc quorum ag)
O=C(O)CSC1CC(=O)N(c2cccc(Cl)c2)C1=O (configuration not stated)	none
CCCNC(=O)c1ccc2c(=O)c(O)c(-c3ccc(Cl)c([N+](=O)[O-])c3)[nH]c2c1	PfHsp40 yeast 210 (no result: 3CLpro inhibitor)
Oc1ccc(C[C@@H]2CNCCN2CCc2cccc(F)c2)cc1	none (no result: VHR inh abs, 3CLpro inhibitor)
O=C(CCCc1ccccc1)NC12CC3CC(CC(C3)C1)C2	none
Cc1cc(/C=C2\C(=O)NC(=O)N(c3cccc(Br)c3)C2=O)c(C)n1C	MazEF act 230
CC(C)C(=O)Nc1ccc(C(=O)NCc2cccnc2)cc1	BJeLR lethal 78 (no result: Vc quorum ag)
CCCCN1CC(=O)N2[C@H]3c4cc(Cl)ccc4OC[C@@H]3[C@H](c3ccccc3)[C@]2(C)C1=O	none (no result: VHR inh abs, BJeLR lethal, 3CLpro inhibitor)
CCCS(=O)(=O)N1CCCC(C(=O)NCCCN(CC)c2cccc(C)c2)C1 (configuration not stated)	Vc quorum ag active
CC/C(=C(/CC)c1ccc(O)cc1)c1ccc(O)cc1	PfHsp40 yeast 107
CSc1ccc(C(=O)C2CCCN(C)C2)cc1 (configuration not stated)	VHR inh abs 53.3
CS(=O)(=O)CCC(C(=O)Nc1ccc2c(c1)OCO2)N1Cc2ccccc2C1=O (configuration not stated)	VHR inh abs 57
O=C(Nc1ccc2c(c1)OCO2)N1CCN(c2ccc(F)cc2)CC1	VHR inh abs 57
Cc1cccc(Nc2nc(N)c([N+](=O)[O-])c(N3CC(C)CC(C)C3)n2)c1 (configuration not stated)	PfHsp40 yeast 64
Cn1c(C(=O)N2CCC(C(=O)N3CCOCC3)CC2)cc2sccc21	VHR inh abs 53
Cc1cc2cc(CNC(=O)CC(C)C)ccc2n1C	VHR inh abs 55
N#CC(C#N)=NNc1ccc(-n2ccc(C(F)(F)F)n2)cc1	BJeLR lethal 59, PfHsp40 yeast 186
COc1ccc(C2C(C(=O)c3cccs3)=C(O)C(=O)N2c2nnc(C)s2)cc1OC (configuration not stated)	MazEF act 69
CC12CCC(=O)C=C1CCC1C2CCC2(C)C(c3csc(N)n3)CCC12 (configuration not stated)	none (no result: VHR inh abs, BJeLR lethal, 3CLpro inhibitor)
O=C(NCC1CCCO1)c1ccc(Cl)c(S(=O)(=O)Nc2ccccc2)c1 (configuration not stated)	none
COc1ccc(Cn2c(=O)[nH]c3cc(C(=O)NCc4ccc5c(c4)OCO5)ccc3c2=O)cc1	MazEF act 182 (no result: VHR inh abs)
CCCC(C(=O)NCC1CCCO1)N(C(=O)CNS(=O)(=O)c1ccccc1)c1ccc(F)cc1 (configuration not stated)	VHR inh abs 58
CC(=O)c1ccc2c(c1)N(Cc1ccc3ccccc3c1)C(=O)C(C)S2 (configuration not stated)	none (no result: VHR inh abs, BJeLR lethal, 3CLpro inhibitor, MazEF act, PfHsp40 yeast)
CN(C)CCCNS(=O)(=O)c1ccc(NC2CCCCCC2)c([N+](=O)[O-])c1	VHR inh abs 52
COc1ccc(S(=O)(=O)NC2CC(C)(C)NC(C)(C)C2)c(C)c1C	none (no result: Vc quorum ag, MazEF act, PfHsp40 yeast)
COc1cccc(S(=O)(=O)N(C)C[C@@H]2OCc3cn(nn3)CCCC(=O)N([C@H](C)CO)C[C@H]2C)c1	none (no result: VHR inh abs, BJeLR lethal, 3CLpro inhibitor, PfHsp40 yeast)
O=C(/C=C/c1ccc(F)cc1)c1cc(Br)ccc1O	none
